{
  "source": "paper PMC11006913",
  "assay_in_all_cases": "PBM; 200 nM protein, PBS",
  "conditions_in_all_cases": "dsDNA, one strand shown",
  "key": {"[1]": {"molecular_target": "CRX (Homo sapiens, UniProt O43186 26-111)", "sequence (O43186 26-111)": "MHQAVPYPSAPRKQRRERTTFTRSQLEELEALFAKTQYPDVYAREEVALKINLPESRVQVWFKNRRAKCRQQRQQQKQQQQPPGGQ"}, "[2]": {"molecular_target": "HOXC9 (Homo sapiens, UniProt P31274 178-260, K195R)", "sequence (P31274 178-260 K195R)": "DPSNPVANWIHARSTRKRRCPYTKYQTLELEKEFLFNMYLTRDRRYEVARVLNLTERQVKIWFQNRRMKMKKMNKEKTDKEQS"}, "[3]": {"molecular_target": "ALX4 (Homo sapiens, UniProt Q9H161 200-286)", "sequence (Q9H161 200-286)": "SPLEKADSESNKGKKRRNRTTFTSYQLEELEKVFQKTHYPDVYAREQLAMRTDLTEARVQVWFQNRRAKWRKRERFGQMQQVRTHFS"}, "[4]": {"molecular_target": "ALX4 (Homo sapiens, UniProt Q9H161 200-286, Q225E)", "sequence (Q9H161 200-286 Q225E)": "as the sequence (Q9H161 200-286) above, with Q26E counted along it"}, "[5]": {"molecular_target": "CRX (Homo sapiens, UniProt O43186 26-111, E42D)", "sequence (O43186 26-111 E42D)": "as the sequence (O43186 26-111) above, with E17D counted along it"}, "[6]": {"molecular_target": "HOXC9 (Homo sapiens, UniProt P31274 178-260)", "sequence (P31274 178-260)": "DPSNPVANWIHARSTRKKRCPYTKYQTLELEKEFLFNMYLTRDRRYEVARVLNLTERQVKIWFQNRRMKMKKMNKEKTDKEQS"}, "[7]": {"molecular_target": "HOXC9 (Homo sapiens, UniProt P31274 178-260, R193K)", "sequence (P31274 178-260 R193K)": "as the sequence (P31274 178-260) above, with R16K counted along it"}, "[8]": {"molecular_target": "HOXC9 (Homo sapiens, UniProt P31274 178-260, R222W)", "sequence (P31274 178-260 R222W)": "as the sequence (P31274 178-260) above, with R45W counted along it"}, "[9]": {"molecular_target": "CRX (Homo sapiens, UniProt O43186 26-111, R41L)", "sequence (O43186 26-111 R41L)": "as the sequence (O43186 26-111) above, with R16L counted along it"}, "[10]": {"molecular_target": "HOXA4 (Homo sapiens, UniProt Q00056 201-287, W262R)", "sequence (Q00056 201-287 W262R)": "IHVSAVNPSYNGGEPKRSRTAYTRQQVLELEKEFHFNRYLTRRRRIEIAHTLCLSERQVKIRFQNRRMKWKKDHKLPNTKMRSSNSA"}, "[11]": {"molecular_target": "PRRX1 (Homo sapiens, UniProt P54821 80-166, F113S)", "sequence (P54821 80-166 F113S)": "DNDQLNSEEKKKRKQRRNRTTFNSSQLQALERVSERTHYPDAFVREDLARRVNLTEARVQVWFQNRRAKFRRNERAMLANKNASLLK"}, "[12]": {"molecular_target": "HOXA4 (Homo sapiens, UniProt Q00056 201-287, R217L)", "sequence (Q00056 201-287 R217L)": "as the sequence (Q00056 201-287 W262R) above, with R17L, R62W counted along it"}, "[13]": {"molecular_target": "HOXA4 (Homo sapiens, UniProt Q00056 201-287)", "sequence (Q00056 201-287)": "as the sequence (Q00056 201-287 W262R) above, with R62W counted along it"}, "[14]": {"molecular_target": "HOXA4 (Homo sapiens, UniProt Q00056 201-287, W262F)", "sequence (Q00056 201-287 W262F)": "as the sequence (Q00056 201-287 W262R) above, with R62F counted along it"}, "[15]": {"molecular_target": "PRRX1 (Homo sapiens, UniProt P54821 80-166)", "sequence (P54821 80-166)": "as the sequence (P54821 80-166 F113S) above, with S34F counted along it"}, "[16]": {"molecular_target": "T1, VENTX (Homo sapiens, UniProt O95231 78-163, R121Q)", "T1 sequence": "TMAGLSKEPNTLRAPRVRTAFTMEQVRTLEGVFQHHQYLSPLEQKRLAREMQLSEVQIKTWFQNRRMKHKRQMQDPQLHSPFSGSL"}, "[17]": {"molecular_target": "T2, VENTX (Homo sapiens, UniProt O95231 78-163)", "T2 sequence": "T1 sequence with Q44R"}, "[18]": {"molecular_target": "T3, VENTX (Homo sapiens, UniProt O95231 78-163, Y115F)", "T3 sequence": "T1 sequence with Y38F, Q44R"}, "[19]": {"molecular_target": "HOXB9 (Homo sapiens, UniProt P17482 171-250)", "sequence (P17482 171-250)": "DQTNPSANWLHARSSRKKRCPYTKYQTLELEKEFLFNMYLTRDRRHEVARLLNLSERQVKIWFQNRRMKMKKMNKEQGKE"}, "[20]": {"molecular_target": "PITX2 (Homo sapiens, UniProt Q99697 72-157)"}, "[21]": {"molecular_target": "HOXB9 (Homo sapiens, UniProt P17482 171-250, R186Q)", "sequence (P17482 171-250 R186Q)": "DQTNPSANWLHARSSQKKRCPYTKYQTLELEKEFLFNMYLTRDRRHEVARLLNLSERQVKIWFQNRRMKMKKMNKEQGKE"}, "[22]": {"molecular_target": "HOXA7 (Homo sapiens, UniProt P31268 116-202)", "sequence (P31268 116-202)": "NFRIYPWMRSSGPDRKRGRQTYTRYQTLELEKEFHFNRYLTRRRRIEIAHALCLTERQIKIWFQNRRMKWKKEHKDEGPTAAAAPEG"}, "[23]": {"molecular_target": "HOXA7 (Homo sapiens, UniProt P31268 116-202, W177C)", "sequence (P31268 116-202 W177C)": "as the sequence (P31268 116-202) above, with W62C counted along it"}, "[24]": {"molecular_target": "HOXB6 (Homo sapiens, UniProt P17509 132-218, K202E)", "sequence (P17509 132-218 K202E)": "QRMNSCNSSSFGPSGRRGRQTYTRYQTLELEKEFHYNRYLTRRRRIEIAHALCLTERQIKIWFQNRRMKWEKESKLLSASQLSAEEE"}, "[25]": {"molecular_target": "MSX2 (Homo sapiens, UniProt P35548 130-214)", "sequence (P35548 130-214)": "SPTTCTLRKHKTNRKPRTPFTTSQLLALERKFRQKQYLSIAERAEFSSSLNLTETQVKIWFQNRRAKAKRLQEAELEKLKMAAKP"}, "[26]": {"molecular_target": "MSX2 (Homo sapiens, UniProt P35548 130-214, F161Y)", "sequence (P35548 130-214 F161Y)": "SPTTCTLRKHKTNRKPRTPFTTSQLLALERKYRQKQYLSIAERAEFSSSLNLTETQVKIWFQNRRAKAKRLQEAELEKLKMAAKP"}, "[27]": {"molecular_target": "HOXB6 (Homo sapiens, UniProt P17509 132-218)", "sequence (P17509 132-218)": "as the sequence (P17509 132-218 K202E) above, with E71K counted along it"}},
  "note": "Where a chain is given by its changes, count along the chain named.",
  "data": [
    {"sequence": "AGGGGACC", "values": [
      {"measurement": "binding signal", "setting": "[1]", "result": "8.1 upbm affinity estimate (log intensity, higher = more binding, comparable within an allelic series)"},
      {"measurement": "binding signal", "setting": "[2]", "result": "9.61 upbm affinity estimate (log intensity, higher = more binding, comparable within an allelic series)"},
      {"measurement": "binding signal", "setting": "[3]", "result": "8.18 upbm affinity estimate (log intensity, higher = more binding, comparable within an allelic series)"},
      {"measurement": "binding signal", "setting": "[4]", "result": "8.19 upbm affinity estimate (log intensity, higher = more binding, comparable within an allelic series)"},
      {"measurement": "binding signal", "setting": "[5]", "result": "8.22 upbm affinity estimate (log intensity, higher = more binding, comparable within an allelic series)"},
      {"measurement": "binding signal", "setting": "[6]", "result": "9.69 upbm affinity estimate (log intensity, higher = more binding, comparable within an allelic series)"},
      {"measurement": "binding signal", "setting": "[7]", "result": "9.54 upbm affinity estimate (log intensity, higher = more binding, comparable within an allelic series)"},
      {"measurement": "binding signal", "setting": "[8]", "result": "9.53 upbm affinity estimate (log intensity, higher = more binding, comparable within an allelic series)"},
      {"measurement": "binding signal", "setting": "[9]", "result": "8.23 upbm affinity estimate (log intensity, higher = more binding, comparable within an allelic series)"}
    ]},
    {"sequence": "GGGGCTCA", "values": [
      {"measurement": "binding signal", "setting": "[1]", "result": "9.96 upbm affinity estimate (log intensity, higher = more binding, comparable within an allelic series)"},
      {"measurement": "binding signal", "setting": "[10]", "result": "9.76 upbm affinity estimate (log intensity, higher = more binding, comparable within an allelic series)"},
      {"measurement": "binding signal", "setting": "[11]", "result": "9.31 upbm affinity estimate (log intensity, higher = more binding, comparable within an allelic series)"},
      {"measurement": "binding signal", "setting": "[12]", "result": "9.78 upbm affinity estimate (log intensity, higher = more binding, comparable within an allelic series)"},
      {"measurement": "binding signal", "setting": "[5]", "result": "9.8 upbm affinity estimate (log intensity, higher = more binding, comparable within an allelic series)"},
      {"measurement": "binding signal", "setting": "[13]", "result": "9.76 upbm affinity estimate (log intensity, higher = more binding, comparable within an allelic series)"},
      {"measurement": "binding signal", "setting": "[14]", "result": "9.78 upbm affinity estimate (log intensity, higher = more binding, comparable within an allelic series)"},
      {"measurement": "binding signal", "setting": "[15]", "result": "9.52 upbm affinity estimate (log intensity, higher = more binding, comparable within an allelic series)"}
    ]},
    {"sequence": "GGATTACA", "values": [
      {"measurement": "binding signal", "setting": "[1]", "result": "13.1 upbm affinity estimate (log intensity, higher = more binding, comparable within an allelic series)"},
      {"measurement": "binding signal", "setting": "[16]", "result": "9.08 upbm affinity estimate (log intensity, higher = more binding, comparable within an allelic series)"},
      {"measurement": "binding signal", "setting": "[17]", "result": "9.3 upbm affinity estimate (log intensity, higher = more binding, comparable within an allelic series)"},
      {"measurement": "binding signal", "setting": "[18]", "result": "9.18 upbm affinity estimate (log intensity, higher = more binding, comparable within an allelic series)"},
      {"measurement": "binding signal", "setting": "[19]", "result": "9.44 upbm affinity estimate (log intensity, higher = more binding, comparable within an allelic series)"},
      {"measurement": "binding signal", "setting": "[5]", "result": "13 upbm affinity estimate (log intensity, higher = more binding, comparable within an allelic series)"},
      {"measurement": "binding signal", "setting": "[20]", "result": "12.8 upbm affinity estimate (log intensity, higher = more binding, comparable within an allelic series)"},
      {"measurement": "binding signal", "setting": "[21]", "result": "9.52 upbm affinity estimate (log intensity, higher = more binding, comparable within an allelic series)"},
      {"measurement": "binding signal", "setting": "[9]", "result": "13 upbm affinity estimate (log intensity, higher = more binding, comparable within an allelic series)"}
    ]},
    {"sequence": "GACCGACA", "values": [
      {"measurement": "binding signal", "setting": "[1]", "result": "8.43 upbm affinity estimate (log intensity, higher = more binding, comparable within an allelic series)"},
      {"measurement": "binding signal", "setting": "[22]", "result": "8.51 upbm affinity estimate (log intensity, higher = more binding, comparable within an allelic series)"},
      {"measurement": "binding signal", "setting": "[5]", "result": "8.36 upbm affinity estimate (log intensity, higher = more binding, comparable within an allelic series)"},
      {"measurement": "binding signal", "setting": "[23]", "result": "8.57 upbm affinity estimate (log intensity, higher = more binding, comparable within an allelic series)"},
      {"measurement": "binding signal", "setting": "[9]", "result": "8.31 upbm affinity estimate (log intensity, higher = more binding, comparable within an allelic series)"}
    ]},
    {"sequence": "GCAGATTA", "values": [
      {"measurement": "binding signal", "setting": "[1]", "result": "13 upbm affinity estimate (log intensity, higher = more binding, comparable within an allelic series)"},
      {"measurement": "binding signal", "setting": "[16]", "result": "10.3 upbm affinity estimate (log intensity, higher = more binding, comparable within an allelic series)"},
      {"measurement": "binding signal", "setting": "[18]", "result": "10.4 upbm affinity estimate (log intensity, higher = more binding, comparable within an allelic series)"},
      {"measurement": "binding signal", "setting": "[5]", "result": "13 upbm affinity estimate (log intensity, higher = more binding, comparable within an allelic series)"},
      {"measurement": "binding signal", "setting": "[20]", "result": "12.3 upbm affinity estimate (log intensity, higher = more binding, comparable within an allelic series)"}
    ]},
    {"sequence": "CCAGATTA", "values": [
      {"measurement": "binding signal", "setting": "[1]", "result": "13 upbm affinity estimate (log intensity, higher = more binding, comparable within an allelic series)"},
      {"measurement": "binding signal", "setting": "[16]", "result": "10 upbm affinity estimate (log intensity, higher = more binding, comparable within an allelic series)"},
      {"measurement": "binding signal", "setting": "[24]", "result": "9.66 upbm affinity estimate (log intensity, higher = more binding, comparable within an allelic series)"},
      {"measurement": "binding signal", "setting": "[5]", "result": "13 upbm affinity estimate (log intensity, higher = more binding, comparable within an allelic series)"},
      {"measurement": "binding signal", "setting": "[25]", "result": "11.3 upbm affinity estimate (log intensity, higher = more binding, comparable within an allelic series)"},
      {"measurement": "binding signal", "setting": "[26]", "result": "11.1 upbm affinity estimate (log intensity, higher = more binding, comparable within an allelic series)"},
      {"measurement": "binding signal", "setting": "[9]", "result": "12.7 upbm affinity estimate (log intensity, higher = more binding, comparable within an allelic series)"},
      {"measurement": "binding signal", "setting": "[27]", "result": "10.3 upbm affinity estimate (log intensity, higher = more binding, comparable within an allelic series)"}
    ]},
    {"sequence": "AGATTAGC", "values": [
      {"measurement": "binding signal", "setting": "[1]", "result": "13 upbm affinity estimate (log intensity, higher = more binding, comparable within an allelic series)"},
      {"measurement": "binding signal", "setting": "[16]", "result": "10.5 upbm affinity estimate (log intensity, higher = more binding, comparable within an allelic series)"},
      {"measurement": "binding signal", "setting": "[18]", "result": "10.4 upbm affinity estimate (log intensity, higher = more binding, comparable within an allelic series)"},
      {"measurement": "binding signal", "setting": "[5]", "result": "13.1 upbm affinity estimate (log intensity, higher = more binding, comparable within an allelic series)"},
      {"measurement": "binding signal", "setting": "[20]", "result": "12.5 upbm affinity estimate (log intensity, higher = more binding, comparable within an allelic series)"},
      {"measurement": "binding signal", "setting": "[9]", "result": "12.7 upbm affinity estimate (log intensity, higher = more binding, comparable within an allelic series)"}
    ]}
  ]
}
